{"source": "PubChem BioAssay (NCATS)", "note": "Records with an inconclusive call do not appear. Activity calls are given as the source filed them. The call rests on the fitted dose curve. Bridge positions count the residues as written; N and C are the ends. Square brackets hold non-standard residues; d marks the D form. Peptide text beside a SMILES is read from it. Orn = NCCC[CH](N)C(=O)O; Mpa = O=C(O)CCS", "data": [{"assay": "Primary qHTS to identify inhibitors of SARS-CoV-2 cell entry (AID 1645846); further: nearly all actives have a fitted effect of over 45% in size; further: potency means the concentration at half of the fitted maximal effect", "settings": "SARS-CoV-2 pseudovirus cell entry assay, luminescence; activity change, negative = inhibition: at 57.1 µM (top of the series) unless noted", "text": "Assay Provider: Wei Zheng, Ph.D.\nNational Center for Advancing Translational Sciences, National Institute of Health, Rockville, MD.\nSARS-CoV-2 spike protein, within the viral envelope, mediates viral attachment and infection of host cells. The SARS-CoV-2 spike protein specifically binds to the host receptor ACE2 (Angiotensin-converting enzyme 2). This interaction promotes endocytosis of the viral particle, additional events lead to viral-host cell membrane fusion and release of the viral contents, allowing viral replication.\nWhile SARS-CoV-2 requires BSL-3 facilities for live virus work, pseudotyped partices (PP) that incorporate SARS-CoV-2 spike proteins without replication elements could facilitate studies on viral entry mechanisms in a BSL-2 setting. This PP cell entry assay could also enable screening of small molecule compound libraries in BSL-2 setting to identify inhibitors of SARS-CoV-2 cell entry.\nPROTOCOL TABLE (format as described by Inglese J, Shamu CE and Guy RK. 2007)\nSEQUENCE No. (e.g., 1, 2, 3, etc.); […] (e.g., Cells, Incubation, Reagent, etc.); VALUE and DESCRIPTION.\n1. Cells. Seed 1500 HEK293-ACE2 cells (Expi293F with stable expression of human ACE2) in 2 uL/well media (DMEM, 10% FBS, 1x L-glutamine, 1x Pen/Strep, 1 ug/ml puromycin) in white 1536-well assay plates (Greiner #782073).\n2. Incubation. Incubate at 37C with 5% CO2 overnight (~16 h).\n3. Compounds. Dispense 23 nL/well compounds in DMSO via pin transfer.\n4. Incubation. Incubate for 1 hr at 37C 5% CO2.\n5. Reagent. Dispense 2 uL/well of SARS-CoV-2-S pseudotyped particles. [a] PPs are produced with murine leukemia virus pseudotyping. [b] SARS-CoV-2-S is Wuhan-Hu-1 sequence (BEI #NR-52420) with C-terminal 19 amino acid truncation.\n6. Centrifuge. […]\n7. Incubation. Incubate at for 48 hr at 37C 5% CO2\n8. Centrifuge. Remove supernatant with gentle centrifugation using a Blue Washer (BlueCat Bio).\n9. Reagent. Dispense 4 uL/well of Bright-Glo Luciferase detection reagent (Promega #E2620).\n10. Incubation. Incubate for 5 min at room temperature.\n11. Detection. Read luminescence signal (Viewlux plate reader, PerkinElmer). Data was normalized with wells containing SARS-CoV-2-S PP as 100%, and wells containing bald PP (no fusion protein) as 0%.", "values": [{"compound": "N#C[C@@H]1C[C@@H]2C[C@@H]2N1C(=O)[C@@H](N)C12CC3CC(CC(O)(C3)C1)C2", "activity change, negative = inhibition": "-14.2%"}, {"compound": "CNc1ncc(-c2ccc3c(=O)c(C(=O)O)cn(C4CC4)c3c2C)cc1C", "activity change, negative = inhibition": "-15.2% [at 19 µM]"}, {"compound": "CCC(=O)O[C@]1(C(=O)COC(C)=O)CC[C@H]2[C@@H]3C[C@H](C)C4=CC(=O)C=C[C@]4(C)[C@H]3[C@@H](O)C[C@@]21C", "activity change, negative = inhibition": "-17.7%"}, {"compound": "CONC(=O)c1ccccc1Nc1cc(Nc2cc(C)nn2C(C)C)ncc1Cl", "activity change, negative = inhibition": "-10.2%"}, {"compound": "CCOc1ccc(CC2NC(=O)CCSSCC(C(=O)N3CCCC3C(=O)NC(CCCN)C(=O)NCC(N)=O)NC(=O)C(CC(N)=O)NC(=O)C(C(C)O)NC(=O)C(C(C)CC)NC2=O)cc1", "note": "(stereo not given) ([Mpa]Y(Et)ITNCP[Orn]G-NH2; disulfide 1-6; configuration not given here)", "activity change, negative = inhibition": "-38.4%"}, {"compound": "CC(C)N(CCCNC(=O)Nc1ccc(C(C)(C)C)cc1)C[C@H]1O[C@@H](n2ccc3c(N)ncnc32)[C@H](O)[C@@H]1O", "activity change, negative = inhibition": "-9.11%"}, {"compound": "CC[C@H](Nc1ncnc2nc[nH]c12)c1oc2ccccc2c(=O)c1-c1cccc(F)c1", "Potency": "inactive"}, {"compound": "CC[C@H]1OC(=O)[C@H](C)[C@@H](O[C@H]2C[C@@](C)(OC)[C@@H](O)[C@H](C)O2)[C@H](C)[C@@H](O[C@@H]2O[C@H](C)C[C@H](N(C)C)[C@H]2O)[C@](C)(O)C[C@@H](C)CN(C)[C@H](C)[C@@H](O)[C@]1(C)O", "Potency": "12.6 µM (active)"}, {"compound": "CCC(=O)N1CCOc2c(cc(-c3cc(OC)cc(OC)c3)cc2C(=O)N[C@H]2CCCN(C)C2)C1", "activity change, negative = inhibition": "-26.1%"}, {"compound": "CC/C(=C(/c1ccc(O)cc1)c1ccc(OCCNC)cc1)c1ccccc1", "activity change, negative = inhibition": "-36.5%"}, {"compound": "COc1cc(OC)c(/C=C/S(=O)(=O)Cc2ccc(OC)c(OP(=O)(O)O)c2)c(OC)c1", "activity change, negative = inhibition": "-77.7%"}, {"compound": "O=C(/C=C/c1ccc(Cl)cc1)N1CCC2(CC1)CN(Cc1ccc(Cl)c(Cl)c1)C(=O)O2", "activity change, negative = inhibition": "0.824%"}, {"compound": "Cn1cc(/C=C2\\C(=O)Nc3cccnc32)c2ccccc21", "activity change, negative = inhibition": "-43.1%"}, {"compound": "CCN1CCN(Cc2ccc(NC(=O)c3ccc(C)c(NC(=O)c4cncc(-c5cccs5)c4)c3)cc2C(F)(F)F)CC1", "Potency": "3.16 µM (active)"}, {"compound": "Cc1cncc(CN2CCC(=C3c4ccc(Cl)cc4CCc4cccnc43)CC2)c1", "Potency": "12.6 µM (active)"}, {"compound": "COc1cc2c(Nc3ccc(Cl)c(Cl)c3F)ncnc2cc1OCC1C[C@@H]2CN(C)C[C@@H]2C1", "note": "(stereo not given in full)", "Potency": "15.8 µM (active)"}, {"compound": "Cc1oc(=O)oc1COC(=O)N1CC[C@@H](N2CC/C(=C\\C3=C(C(=O)O)N4C(=O)[C@@H](NC(=O)/C(=N/O)c5nsc(N)n5)[C@H]4SC3)C2=O)C1", "activity change, negative = inhibition": "-27.9%"}, {"compound": "C[C@@H]1N=C(N)NC(N(C)C)=N1", "activity change, negative = inhibition": "-14.7%"}, {"compound": "COc1cc(N2CCN(C(C)=O)CC2)ccc1Nc1ncc(Cl)c(Nc2ccc(N3CCN(C(C)=O)CC3)cc2OC)n1", "activity change, negative = inhibition": "-12.2%"}, {"compound": "CC[C@H](CC[C@@H](C)[C@H]1CC[C@H]2[C@@H]3CC=C4C[C@@H](O)CC[C@]4(C)[C@H]3CC[C@]12C)C(C)C", "activity change, negative = inhibition": "-9.4%"}, {"compound": "O=C(COCC(=O)N1CCN(C(c2ccccc2)c2ccccc2)CC1)Nc1ccc(Cl)cc1C(=O)O", "activity change, negative = inhibition": "-0.414%"}, {"compound": "CC[C@@H](C)C[C@@H](C)CCCCCCCCC(=O)NC1C[C@@H](O)[C@@H](NCCN)NC(=O)[C@@H]2[C@@H](O)CCN2C(=O)[C@H]([C@H](O)CCN)NC(=O)[C@H]([C@H](O)[C@@H](O)c2ccc(O)cc2)NC(=O)[C@@H]2C[C@@H](O)CN2C(=O)[C@H]([C@@H](C)O)NC1=O", "note": "(stereo not given in full)", "activity change, negative = inhibition": "-9.2% [at 27.1 µM]"}, {"compound": "CC[C@H]1CN2CCc3cc(OC)c(OC)cc3C2C[C@@H]1CC1NCCc2cc(OC)c(OC)cc21", "note": "(stereo not given in full)", "Potency": "1.78 µM (active)"}, {"compound": "CO[C@H]1O[C@@H]2O[C@@]3(C)CC[C@H]4[C@H](C)CC[C@@H]([C@@H]1C)[C@@]24OO3", "activity change, negative = inhibition": "-7.86%"}, {"compound": "CSCC[C@H](N)C(=O)O", "Potency": "inactive"}, {"compound": "C=C1CC2C3CCC4=CC(=O)C=C[C@]4(C)[C@@]3(F)[C@@H](O)C[C@]2(C)[C@@]1(O)C(=O)COC(C)=O", "note": "(stereo not given in full)", "Potency": "inactive"}, {"compound": "C[C@@H](O)[C@@H]1NC(=O)[C@H](CCCCN)NC(=O)[C@@H](Cc2c[nH]c3ccccc23)NC(=O)[C@H](Cc2ccccc2)NC(=O)[C@@H](NC(=O)[C@H](N)Cc2ccccc2)CSSC[C@@H](C(=O)N[C@H](CO)[C@@H](C)O)NC1=O", "activity change, negative = inhibition": "-12.9% [at 27.1 µM]"}, {"compound": "CC(C)[C@H]1C(=O)N[C@@H](CCCN=C(N)N)C(=O)NCC(=O)N[C@@H](CC(=O)O)C(=O)N[C@H](Cc2ccccc2)C(=O)N1C", "activity change, negative = inhibition": "-11.5% [at 27.1 µM]"}, {"compound": "Cc1ccccc1-n1nc(-c2c(-c3ccc(F)cc3)nn3c2NC[C@@H](CO)C3)ccc1=O", "activity change, negative = inhibition": "-24.3%"}, {"compound": "O=c1sn(-c2cccc3ccccc23)c(=O)n1Cc1ccccc1", "Potency": "inactive"}, {"compound": "O=C(O)[C@H](O)[C@@H](O)[C@H](O)[C@H](O)CO", "Potency": "inactive"}, {"compound": "COc1cc(-c2cn(C)c(=O)c3cnccc23)cc(OC)c1CN(C)C", "Potency": "inactive"}, {"compound": "CC1(C)SCCN(S(=O)(=O)c2ccc(OCC#CCO)cc2)[C@H]1C(=O)NO", "activity change, negative = inhibition": "-8.73%"}, {"compound": "O=C(/C=C/c1ccc(/C=C/C(=O)Nc2ccc(C3=NCCN3)cc2)cc1)Nc1ccc(C2=NCCN2)cc1", "activity change, negative = inhibition": "-24.3% [at 5.25 µM]"}, {"compound": "Cc1c(Cl)c(C)[n+]([O-])c(Cl)c1-c1noc(-c2cc(O)c(O)c([N+](=O)[O-])c2)n1", "Potency": "14.1 µM (active)"}, {"compound": "CCC(O)c1ccccc1", "note": "(stereo not given)", "activity change, negative = inhibition": "-0.957%"}, {"compound": "Cn1c(/C=C/CO)c(CO)c2c1C(=O)C=C(N1CC1)C2=O", "Potency": "inactive"}, {"compound": "COC(=O)[C@H]1[C@H]2C[C@@H]3c4[nH]c5cc(OC)ccc5c4CCN3C[C@H]2C[C@@H](OC(=O)/C=C/c2cc(OC)c(OC)c(OC)c2)[C@@H]1OC", "activity change, negative = inhibition": "-22.2% [at 19 µM]"}, {"compound": "CC1(C)CC(O)CC(C)(C)N1O", "activity change, negative = inhibition": "-11.7%"}, {"compound": "O=C(O)CCC/C=C\\C[C@@H]1[C@@H](/C=C/[C@@H](O)COc2cccc(Cl)c2)[C@H](O)C[C@@H]1O", "Potency": "inactive"}]}]}
